In PubChem BioAssay one finds composite z-score and z-score data, which are given here for four compounds.

The structures appear in SMILES notation. Active and inactive are the calls of the source. Unless noted, no rule for the calls is given here.

Assay [1] deals with Wnt5a (protein binding on small-molecule microarray). The assay is described as follows: Wnt5a binders on small-molecule microarray, primary screen, biophysical, 635/667 nm fluorescence (AID 1142).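 Also: fluorescence read at 667 nm with signal to noise per printed feature.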 As to conditions: 635 nm fluorescence, higher = more signal.
A short description of assay [2]: cell viability in Huh7 cells, primary screen, cytotoxicity control for HCV replication inhibitor project, CellTiter-Glo luminescence, basal, 48 h (AID 1143).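 Also: Huh7 hepatoma cells carrying a hepatitis C replication reporter with no stimulus; test concentration not given here.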 Particulars: Huh7 HCV replicon, higher = more signal, called active from +8 up or from −8 down.
Assay [3] is described as follows: P. aeruginosa biofilm formation inhibitors, primary screen, PAO1 strain, BacTiter-Glo luminescence, LB-PBS (AID 1144). Particulars: 12 h, higher = more signal.
Assay [4] is described as follows: CREB reporter modulators without forskolin, primary screen, cell-based, PC12, CRE-LacZ reporter, unstimulated (AID 1145). As to conditions: no forskolin, luminescence, 4.5 h, higher = more signal, called active from +8 up or from −8 down.
A short description of assay [5]: CREB reporter modulators under forskolin, primary screen, cell-based, PC12, CRE-LacZ reporter, forskolin-stimulated (AID 1146).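 Also: PC12 cells with 6xCRE LacZ reporter stimulated by forskolin 10 µM; beta-galactosidase reporter signal reflecting CREB driven transcription.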 As to conditions: luminescence, 4.5 h, higher = more signal, called active from +8 up or from −8 down.
In assay [6] the target is Streptavidin (Streptomyces avidinii) (UniProt P22629). As to the kind of experiment: streptavidin binders on small-molecule microarray, primary screen, artefact control for SMM compound annotation, biophysical, 635/667 nm fluorescence (AID 1147).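 Also: signal reflects streptavidin binding to arrayed compounds as a control protein.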 Particulars: streptavidin binding, higher = more signal.
A short description of assay [7]: small-molecule binders of probe aInhba, primary screen, biochemical, small-molecule microarray, 635/667 nm fluorescence (AID 1148).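 Also: score merges 667nm spot fluorescence with signal-to-noise for antibody binding to printed compounds.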 As to conditions: higher = more signal.
For assay [8], the target named is Torsin-1A (Homo sapiens) (UniProt O14656). The assay is described as follows: torsin A binders from cell lysate, primary screen, small-molecule microarray, wild-type, 635/667 nm (AID 1149). As to conditions: COS7 hTOR1A-WT lysate, 635 nm fluorescence, higher = more signal.
Assay [9] shares this target. The assay is described as follows: small-molecule binders of mutant TOR1A in lysate, primary screen, cell lysate, small-molecule microarray, COS7 lysate, 635/667 nm fluorescence (AID 1150).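 Also: score pools 667 nm emission and signal to noise measuring lysate protein binding.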 Particulars: COS7 hTOR1A mutant lysate, 635 nm fluorescence, higher = more signal.
Assay [10] concerns Sonic hedgehog protein (Shh). The assay is described as follows: small-molecule binders of Shh protein, primary screen, biochemical, small-molecule microarray, 635/667 nm fluorescence (AID 1151).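 Also: Shh protein binding to compounds spotted on small-molecule microarray slides; score combines spot fluorescence intensity with signal-to-noise across triplicate slides.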 As to conditions: small-molecule microarray binding, 635 nm fluorescence; higher = more signal.
Assay [11] can be described thus: E. coli DRC41 culture turbidity changes, primary screen, E. coli filamentation inducer project, strain DRC41, OD650, 48 h (AID 1152).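 Also: E. coli MC1000 strain DRC41 lacking acrAB efflux pump and sulA.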 As to conditions: E. coli DRC41 (acrAB sulA), higher = more signal, called active from +8 up or from −8 down.
The nature of assay [12]: small-molecule binders of probe aLefty1, primary screen, biochemical, small-molecule microarray, 635/667 nm fluorescence (AID 1153).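 Also: score merges spot fluorescence with signal-to-noise ratio from the scanned slide images.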 Particulars: higher = more signal.
Assay [13] is described as follows: PSAC antagonists in infected red cells, primary screen, cell-based, P. falciparum Indochina, OD700, 1 h (AID 1154). As to conditions: P. falciparum Indochina infected RBC osmotic lysis, higher = more signal, called active from +8 up or from −8 down.
Assay [14] is described as follows: PSAC antagonists in infected red cells, primary screen, cell-based, P. falciparum Indochina, OD700, 2 h (AID 1155).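 Also: lysis reports solute entry through the parasite surface anion channel PSAC; channel blockers reduce lysis of infected cells.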 As to conditions: P. falciparum Indochina infected erythrocytes, osmotic lysis OD700; higher = more signal, called active from +8 up or from −8 down.
Assay [15] in a line: osmotic lysis modulators in infected erythrocytes, primary screen, PSAC antagonist project, cell-based, P. falciparum Indochina, OD700, 3 h (AID 1156). Particulars: higher = more signal, called active from +8 up or from −8 down.
Assay [16] can be described thus: PSAC antagonists in infected red cells, primary screen, cell-based, P. falciparum Indochina, OD700, 18 h (AID 1157). As to conditions: P. falciparum Indochina infected erythrocytes, osmotic lysis OD700, 18 h; higher = more signal, called active from +8 up or from −8 down.
Assay [17] can be described thus: modulators of S6 phosphorylation in cells, primary screen, cell-based, A549, cytoblot, luminescence, serum-stimulated (AID 1158).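 Also: serum-stimulated A549 lung adenocarcinoma cells; signal is phosphorylated S6 detected by cytoblot immunostaining with HRP secondary.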 Particulars: A549 phospho-S6 cytoblot, 5 h, higher = more signal.
Assay [18] concerns the target NADPH oxidase 2 (Homo sapiens) (UniProt P04839). The assay is described as follows: NOX2-dependent H2O2 signal modulators, primary screen, NOX inhibitor project, cell-based, HEK293-NOX2, PMA-stimulated, Amplex Red fluorescence (AID 1159). Also: test concentration not given here. Particulars: 45 min, higher = more signal, called active from +8 up or from −8 down.
Assay [19] deals with NADPH oxidase 4 (Homo sapiens) (UniProt Q9NPH5). As to the kind of experiment: NOX4-dependent H2O2 signal modulators, primary screen, NOX inhibitor project, cell-based, HEK293-NOX4, tetracycline-induced, Amplex Red fluorescence (AID 1160). As to conditions: 45 min, higher = more signal, called active from +8 up or from −8 down.
For assay [20], the target named is NADPH oxidase 5 (Homo sapiens) (UniProt Q96PH1). As to the kind of experiment: NOX5-dependent H2O2 signal modulators, primary screen, NOX inhibitor project, cell-based, HEK293-NOX5, Amplex Red fluorescence (AID 1161). Particulars: HEK293-NOX5, ionomycin, 45 min, higher = more signal.
Sequence of NADPH oxidase 5 (Homo sapiens) (Q96PH1 whole entry, looked up): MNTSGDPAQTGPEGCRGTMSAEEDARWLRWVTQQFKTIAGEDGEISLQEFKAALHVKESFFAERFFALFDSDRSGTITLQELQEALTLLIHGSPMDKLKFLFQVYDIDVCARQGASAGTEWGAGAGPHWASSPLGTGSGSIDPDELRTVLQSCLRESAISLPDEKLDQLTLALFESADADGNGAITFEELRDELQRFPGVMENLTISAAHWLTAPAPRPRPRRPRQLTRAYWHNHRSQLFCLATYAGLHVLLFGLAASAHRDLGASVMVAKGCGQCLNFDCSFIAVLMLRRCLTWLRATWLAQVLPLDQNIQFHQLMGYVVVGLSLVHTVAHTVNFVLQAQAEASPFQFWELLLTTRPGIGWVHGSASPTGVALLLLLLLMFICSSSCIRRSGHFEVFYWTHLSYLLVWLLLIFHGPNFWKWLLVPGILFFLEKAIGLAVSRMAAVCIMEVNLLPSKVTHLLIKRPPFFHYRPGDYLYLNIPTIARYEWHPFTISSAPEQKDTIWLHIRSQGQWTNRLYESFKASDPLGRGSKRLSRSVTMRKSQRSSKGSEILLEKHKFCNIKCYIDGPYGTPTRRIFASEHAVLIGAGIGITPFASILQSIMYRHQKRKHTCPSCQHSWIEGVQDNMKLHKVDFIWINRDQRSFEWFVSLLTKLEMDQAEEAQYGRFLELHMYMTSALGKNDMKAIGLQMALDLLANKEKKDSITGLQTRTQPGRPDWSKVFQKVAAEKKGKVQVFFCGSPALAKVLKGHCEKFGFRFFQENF

Sequence of NADPH oxidase 2 (Homo sapiens) (P04839 whole entry, looked up): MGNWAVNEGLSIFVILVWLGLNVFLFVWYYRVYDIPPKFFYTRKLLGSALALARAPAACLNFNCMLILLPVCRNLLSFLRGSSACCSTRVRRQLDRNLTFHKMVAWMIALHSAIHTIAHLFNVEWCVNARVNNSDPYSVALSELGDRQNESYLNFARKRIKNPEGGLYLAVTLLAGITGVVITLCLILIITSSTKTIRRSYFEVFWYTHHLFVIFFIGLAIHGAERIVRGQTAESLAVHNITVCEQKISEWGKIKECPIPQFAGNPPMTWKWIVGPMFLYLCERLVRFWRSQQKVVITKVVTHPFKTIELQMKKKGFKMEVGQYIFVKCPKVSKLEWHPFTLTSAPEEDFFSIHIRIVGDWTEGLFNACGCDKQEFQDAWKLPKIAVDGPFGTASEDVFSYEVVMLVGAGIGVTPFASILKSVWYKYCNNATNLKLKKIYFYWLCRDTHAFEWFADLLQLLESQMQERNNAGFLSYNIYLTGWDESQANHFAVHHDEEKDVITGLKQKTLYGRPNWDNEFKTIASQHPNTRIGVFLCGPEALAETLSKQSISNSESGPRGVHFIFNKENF
Sequence of NADPH oxidase 4 (Homo sapiens) (Q9NPH5 whole entry, looked up): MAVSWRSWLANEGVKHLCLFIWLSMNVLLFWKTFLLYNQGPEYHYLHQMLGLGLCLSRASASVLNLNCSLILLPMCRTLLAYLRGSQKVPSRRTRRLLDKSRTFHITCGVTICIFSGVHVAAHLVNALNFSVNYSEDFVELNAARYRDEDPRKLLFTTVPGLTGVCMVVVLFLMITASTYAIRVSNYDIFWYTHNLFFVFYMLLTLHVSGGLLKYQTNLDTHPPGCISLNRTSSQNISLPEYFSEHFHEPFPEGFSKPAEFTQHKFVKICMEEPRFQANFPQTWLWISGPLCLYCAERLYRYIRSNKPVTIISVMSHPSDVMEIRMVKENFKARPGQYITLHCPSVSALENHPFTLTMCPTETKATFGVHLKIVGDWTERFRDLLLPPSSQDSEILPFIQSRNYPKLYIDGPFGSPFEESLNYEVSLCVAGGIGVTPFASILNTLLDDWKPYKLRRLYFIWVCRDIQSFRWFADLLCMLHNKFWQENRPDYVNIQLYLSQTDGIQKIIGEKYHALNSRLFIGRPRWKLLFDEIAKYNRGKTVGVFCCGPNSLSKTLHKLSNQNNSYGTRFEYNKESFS
Sequence of Streptavidin (Streptomyces avidinii) (P22629 whole entry, looked up): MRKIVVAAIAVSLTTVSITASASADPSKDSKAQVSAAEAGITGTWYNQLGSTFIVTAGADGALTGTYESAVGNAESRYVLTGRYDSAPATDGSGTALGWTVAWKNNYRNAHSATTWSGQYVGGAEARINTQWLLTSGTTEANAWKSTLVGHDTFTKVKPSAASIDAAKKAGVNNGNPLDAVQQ
Sequence of Torsin-1A (Homo sapiens) (O14656 whole entry, looked up): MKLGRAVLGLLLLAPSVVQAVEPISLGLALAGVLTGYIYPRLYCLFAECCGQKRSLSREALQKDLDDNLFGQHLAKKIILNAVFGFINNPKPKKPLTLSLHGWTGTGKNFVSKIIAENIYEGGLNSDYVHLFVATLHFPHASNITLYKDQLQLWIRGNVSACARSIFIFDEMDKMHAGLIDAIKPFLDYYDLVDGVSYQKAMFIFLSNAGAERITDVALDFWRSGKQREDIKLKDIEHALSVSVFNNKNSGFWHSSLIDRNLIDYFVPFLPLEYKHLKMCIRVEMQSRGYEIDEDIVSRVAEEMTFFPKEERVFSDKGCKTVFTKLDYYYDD

On to `CCOC(=O)C1=C[C@@H](C(C)C)N(S(=O)(=O)c2ccc(C)cc2)[C@H]1c1ccccc1F`, for which the composite z-score worked out at 0.197 in assay [1]; 1.08 in [6]; 0.0816 in assay [7]; 0.345 with Torsin-1A (Homo sapiens) [8]; 1.15 in the assay with Torsin-1A (Homo sapiens) [9]; 0.394 in assay [10]. The compound further registered a composite z-score in assay [12] of 0.389. Moreover, the z-score was -2.77 (inactive) in [2]; -0.0791 (inactive) in assay [3]; -0.527 (inactive) in assay [4]; -0.0445 (inactive) in assay [5]; -1.02 (inactive) in [11]; 0.21 (inactive) in [13]. The z-score is 0.668 (inactive) in assay [14]; -0.422 (inactive) in assay [15]; 0.587 (inactive) in [16]; -0.851 in assay [17]; 0.173 (inactive) in assay [18]; -0.957 (inactive) in assay [19]. The compound also displayed a z-score in [20] of 1.06.
As to `C=CCC(OC(C)=O)[C@@H]1[C@@H](N(Cc2ccc(-c3ccccc3)cc2)C(=O)Cc2ccc(F)cc2)c2cc(OCCCO)ccc2N1C(=O)c1ccc2ccccc2c1` (stereo not given in full), the composite z-score is -0.121 in assay [1]; -0.0075 in assay [6]; 0.0464 in [7]; -0.287 with Torsin-1A (Homo sapiens) [8]; -0.0056 with Torsin-1A (Homo sapiens) [9]; 0.627 in assay [10]. In assay [12], the composite z-score came to 0.193. Moreover, the z-score in assay [2] is 0.0038 (inactive); in assay [3], 0.197 (inactive); in assay [4] it was 0.819 (inactive); in [5], 0.601 (inactive); in [11], 0.185 (inactive); in assay [13] it was -0.0408 (inactive). The z-score in [14] was 0.345 (inactive); in assay [15], -0.348 (inactive); in assay [16], 0.703 (inactive); in assay [17], -0.0772; in [18], 0.719 (inactive); in [19] it was 0.587 (inactive). Moreover, the z-score in [20] was found to be 1.82.
Regarding `O=C1[C@H]2C=C(I)[C@H](C[C@@H]2OCCCCO)[C@@]12CO2`, the composite z-score in [1] is -0.163; in assay [6], -0.162; in assay [7], -0.025; with Torsin-1A (Homo sapiens) [8], 0.953; with Torsin-1A (Homo sapiens) [9], 0.625; in assay [10] it was 0.745. This compound gave a composite z-score in assay [12] of 0.0437. The z-score in assay [2] is 0.634 (inactive); in assay [3] it was -0.0455 (inactive); in [4], -0.235 (inactive); in assay [5], 1.6 (inactive); in assay [11], -0.989 (inactive); in assay [13], 1.01 (inactive). Further, the z-score is -0.171 (inactive) in [14]; 0.282 (inactive) in assay [15]; -0.039 (inactive) in assay [16]; 0.764 in assay [17]; -0.0538 (inactive) in assay [18]; 0.491 (inactive) in assay [19]. The z-score in assay [20] is -0.584.
For the compound `[N-]=[N+]=Nc1ccccc1C[C@]1(C(=O)N2CCCCC2)COC(c2ccc(OCCCO)cc2)=N1`, the composite z-score in assay [1] is 0.427; in [6], 1.22; in [7], 0.0108; with Torsin-1A (Homo sapiens) [8], 0.552; with Torsin-1A (Homo sapiens) [9], 0.742; in assay [10] it was -0.385. Also, the composite z-score in [12] came to 0.371. The z-score was -4.35 (inactive) in assay [2]; 1.38 (inactive) in assay [3]; 1.01 (inactive) in assay [4]; -0.57 (inactive) in [5]; 0.891 (inactive) in [11]; 23.1 (active) in assay [13]. Further, the z-score in [14] is 9.64 (active); in assay [15], 3.34 (inactive); in [16], 1.77 (inactive); in assay [17], -0.391; in [18], -4.46 (inactive); in assay [19] it was -0.826 (inactive). In addition, the z-score in assay [20] was -1.79.
